Results published in ChEMBL document CHEMBL1961873, “Compounds: GSK PKIS; Assays: Nanosyn kinase panel” (2012).

How the values were obtained:
[1] = biological target: Tyrosine-protein kinase SYK (Homo sapiens) (UniProt P43405); settings: at 1 µM
[2] = biological target: T1, Tyrosine-protein kinase Tec (Homo sapiens) (UniProt P42680); settings: at 0.1 µM
T1 sequence (whole entry): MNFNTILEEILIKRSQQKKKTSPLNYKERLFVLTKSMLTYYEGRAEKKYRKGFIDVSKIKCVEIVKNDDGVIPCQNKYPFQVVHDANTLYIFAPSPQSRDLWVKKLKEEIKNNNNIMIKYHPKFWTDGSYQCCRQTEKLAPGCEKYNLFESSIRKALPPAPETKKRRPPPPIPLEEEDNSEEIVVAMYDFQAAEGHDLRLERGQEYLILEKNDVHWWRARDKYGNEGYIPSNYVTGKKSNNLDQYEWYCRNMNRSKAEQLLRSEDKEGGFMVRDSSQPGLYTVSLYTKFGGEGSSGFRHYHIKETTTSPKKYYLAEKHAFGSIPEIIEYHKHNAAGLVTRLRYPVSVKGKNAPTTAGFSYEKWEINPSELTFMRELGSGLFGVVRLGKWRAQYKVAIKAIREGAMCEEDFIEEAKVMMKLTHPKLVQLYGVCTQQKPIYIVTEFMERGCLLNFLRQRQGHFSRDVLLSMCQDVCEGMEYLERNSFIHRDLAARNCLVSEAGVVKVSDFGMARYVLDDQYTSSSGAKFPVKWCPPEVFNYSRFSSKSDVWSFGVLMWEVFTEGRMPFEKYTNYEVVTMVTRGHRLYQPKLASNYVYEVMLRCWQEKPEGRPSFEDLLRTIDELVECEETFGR

[3] = biological target: T1, Tyrosine-protein kinase Tec (Homo sapiens); settings: at 1 µM
[4] = biological target: Angiopoietin-1 receptor (Homo sapiens) (UniProt Q02763); settings: at 0.1 µM
[5] = biological target: Angiopoietin-1 receptor (Homo sapiens) (UniProt Q02763); settings: at 1 µM
[6] = biological target: T2, Non-receptor tyrosine-protein kinase TNK1 (Homo sapiens) (UniProt Q13470); settings: at 0.1 µM
T2 sequence (whole entry): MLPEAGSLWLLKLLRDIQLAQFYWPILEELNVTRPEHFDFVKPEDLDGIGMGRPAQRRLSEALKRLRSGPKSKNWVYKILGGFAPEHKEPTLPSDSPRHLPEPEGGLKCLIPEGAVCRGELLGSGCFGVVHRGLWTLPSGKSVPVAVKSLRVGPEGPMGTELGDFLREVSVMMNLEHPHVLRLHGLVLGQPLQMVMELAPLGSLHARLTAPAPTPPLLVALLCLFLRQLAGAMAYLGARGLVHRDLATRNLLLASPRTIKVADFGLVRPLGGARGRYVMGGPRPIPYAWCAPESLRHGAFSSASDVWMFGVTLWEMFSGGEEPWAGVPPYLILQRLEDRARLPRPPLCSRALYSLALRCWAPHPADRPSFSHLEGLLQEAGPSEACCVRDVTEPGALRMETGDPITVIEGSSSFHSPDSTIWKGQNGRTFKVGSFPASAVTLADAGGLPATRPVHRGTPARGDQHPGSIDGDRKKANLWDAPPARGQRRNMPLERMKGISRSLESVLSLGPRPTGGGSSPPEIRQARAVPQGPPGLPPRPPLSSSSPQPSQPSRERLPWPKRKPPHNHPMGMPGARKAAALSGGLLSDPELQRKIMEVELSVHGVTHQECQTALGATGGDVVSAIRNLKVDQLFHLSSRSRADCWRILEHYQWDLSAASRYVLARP

[7] = biological target: T2, Non-receptor tyrosine-protein kinase TNK1 (Homo sapiens); settings: at 1 µM
[8] = biological target: Activated CDC42 kinase 1 (Homo sapiens) (UniProt Q07912); settings: at 0.1 µM
[9] = biological target: Activated CDC42 kinase 1 (Homo sapiens) (UniProt Q07912); settings: at 1 µM
[10] = biological target: High affinity nerve growth factor receptor (Homo sapiens) (UniProt P04629); settings: at 0.1 µM;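 note: each value is a mean of replicate percent inhibition readings against TRKA kinase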
Sequence of High affinity nerve growth factor receptor (Homo sapiens) (P04629 33-796 limits assumed): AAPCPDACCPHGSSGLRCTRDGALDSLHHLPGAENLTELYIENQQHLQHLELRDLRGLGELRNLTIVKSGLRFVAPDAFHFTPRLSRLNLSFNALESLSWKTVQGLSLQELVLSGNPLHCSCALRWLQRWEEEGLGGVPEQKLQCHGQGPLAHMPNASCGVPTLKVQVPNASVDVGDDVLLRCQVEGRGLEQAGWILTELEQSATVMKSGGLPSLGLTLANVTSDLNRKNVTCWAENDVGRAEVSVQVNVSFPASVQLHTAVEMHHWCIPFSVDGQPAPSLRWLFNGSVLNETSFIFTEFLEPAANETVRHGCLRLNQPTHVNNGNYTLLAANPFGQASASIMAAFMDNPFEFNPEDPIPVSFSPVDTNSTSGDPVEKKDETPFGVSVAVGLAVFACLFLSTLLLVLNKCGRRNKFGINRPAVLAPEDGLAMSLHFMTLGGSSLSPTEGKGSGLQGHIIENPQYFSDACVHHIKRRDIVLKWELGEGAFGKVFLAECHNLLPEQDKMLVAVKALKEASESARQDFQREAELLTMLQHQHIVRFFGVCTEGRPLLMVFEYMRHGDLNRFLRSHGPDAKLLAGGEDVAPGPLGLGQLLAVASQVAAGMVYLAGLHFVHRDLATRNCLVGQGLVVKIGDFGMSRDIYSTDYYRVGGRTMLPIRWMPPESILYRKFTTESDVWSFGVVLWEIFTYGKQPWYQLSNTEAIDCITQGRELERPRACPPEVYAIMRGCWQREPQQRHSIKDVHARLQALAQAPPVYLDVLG

Sequence of Activated CDC42 kinase 1 (Homo sapiens) (Q07912 whole entry, looked up): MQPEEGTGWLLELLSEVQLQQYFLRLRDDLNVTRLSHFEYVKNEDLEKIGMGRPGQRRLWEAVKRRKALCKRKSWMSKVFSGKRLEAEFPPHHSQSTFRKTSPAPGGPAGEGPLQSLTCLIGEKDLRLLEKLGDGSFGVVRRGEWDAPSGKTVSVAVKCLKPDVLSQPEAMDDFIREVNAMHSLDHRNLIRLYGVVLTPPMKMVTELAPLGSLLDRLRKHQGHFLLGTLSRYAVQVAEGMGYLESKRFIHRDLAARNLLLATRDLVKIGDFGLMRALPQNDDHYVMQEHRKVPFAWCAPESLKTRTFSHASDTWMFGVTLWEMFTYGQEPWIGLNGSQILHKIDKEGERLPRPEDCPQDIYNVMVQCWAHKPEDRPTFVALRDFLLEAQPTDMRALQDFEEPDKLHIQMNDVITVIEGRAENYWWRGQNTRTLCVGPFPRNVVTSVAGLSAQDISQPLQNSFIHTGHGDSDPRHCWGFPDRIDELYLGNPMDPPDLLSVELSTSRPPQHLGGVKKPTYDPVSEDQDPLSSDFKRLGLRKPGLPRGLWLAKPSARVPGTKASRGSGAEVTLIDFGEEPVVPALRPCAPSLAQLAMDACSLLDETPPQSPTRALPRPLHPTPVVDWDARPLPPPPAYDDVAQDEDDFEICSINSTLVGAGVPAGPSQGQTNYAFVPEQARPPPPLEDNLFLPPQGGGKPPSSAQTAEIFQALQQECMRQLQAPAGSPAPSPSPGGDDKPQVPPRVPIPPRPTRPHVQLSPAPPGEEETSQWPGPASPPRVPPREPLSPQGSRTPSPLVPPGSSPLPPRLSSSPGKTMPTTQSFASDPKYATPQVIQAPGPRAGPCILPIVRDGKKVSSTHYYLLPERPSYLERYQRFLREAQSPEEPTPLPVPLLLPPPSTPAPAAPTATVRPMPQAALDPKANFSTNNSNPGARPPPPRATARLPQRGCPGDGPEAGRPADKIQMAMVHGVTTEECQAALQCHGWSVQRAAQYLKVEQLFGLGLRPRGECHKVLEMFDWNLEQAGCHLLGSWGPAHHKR
Sequence of Angiopoietin-1 receptor (Homo sapiens) (Q02763 whole entry): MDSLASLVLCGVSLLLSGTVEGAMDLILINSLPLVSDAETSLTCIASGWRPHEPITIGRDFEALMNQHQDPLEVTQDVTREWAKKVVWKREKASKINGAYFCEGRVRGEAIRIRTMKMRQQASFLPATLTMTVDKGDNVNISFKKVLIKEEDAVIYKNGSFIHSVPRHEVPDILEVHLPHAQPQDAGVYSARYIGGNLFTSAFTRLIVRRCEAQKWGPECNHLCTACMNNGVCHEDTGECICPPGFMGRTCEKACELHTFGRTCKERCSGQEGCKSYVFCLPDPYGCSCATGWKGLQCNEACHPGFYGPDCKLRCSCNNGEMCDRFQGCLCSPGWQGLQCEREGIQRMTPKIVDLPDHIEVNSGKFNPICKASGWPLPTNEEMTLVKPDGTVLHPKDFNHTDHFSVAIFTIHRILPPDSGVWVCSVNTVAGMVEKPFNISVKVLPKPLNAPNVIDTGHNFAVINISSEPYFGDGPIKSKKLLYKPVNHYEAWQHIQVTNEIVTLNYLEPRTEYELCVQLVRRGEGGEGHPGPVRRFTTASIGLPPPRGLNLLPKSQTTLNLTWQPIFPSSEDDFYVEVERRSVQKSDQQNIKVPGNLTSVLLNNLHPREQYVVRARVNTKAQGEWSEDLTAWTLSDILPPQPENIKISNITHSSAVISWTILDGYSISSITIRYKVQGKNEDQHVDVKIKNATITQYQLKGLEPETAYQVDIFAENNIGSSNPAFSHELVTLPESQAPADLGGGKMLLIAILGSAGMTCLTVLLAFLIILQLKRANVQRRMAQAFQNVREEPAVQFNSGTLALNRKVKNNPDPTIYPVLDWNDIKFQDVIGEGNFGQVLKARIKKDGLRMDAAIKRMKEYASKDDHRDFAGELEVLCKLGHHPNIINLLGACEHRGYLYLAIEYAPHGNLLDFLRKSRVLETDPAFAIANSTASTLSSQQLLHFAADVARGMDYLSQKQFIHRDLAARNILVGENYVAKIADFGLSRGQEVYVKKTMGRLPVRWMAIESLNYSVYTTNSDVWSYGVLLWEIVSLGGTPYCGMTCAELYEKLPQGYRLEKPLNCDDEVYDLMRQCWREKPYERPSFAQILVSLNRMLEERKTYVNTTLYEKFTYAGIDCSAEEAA

Structure (SMILES)	inhibition [1] [%]	inhibition [2] [%]	inhibition [3] [%]	inhibition [4] [%]	inhibition [5] [%]	inhibition [6] [%]	inhibition [7] [%]	inhibition [8] [%]	inhibition [9] [%]	inhibition [10] [%]
O=S(=O)(CCOCc1ccc(-c2ccc3ncnc(Nc4ccc(OCc5cccc(F)c5)c(Cl)c4)c3c2)o1)c1ccccc1	1.2	0.41	0.9	3.25	2.48	1.59	5.35	-0.03	-0.95	-0.1
O=C1Nc2ccc(-c3cccnc3)cc2C1=Cc1cc(Br)c(O)c(Br)c1	-2.96	3.68	8.99	1.2	2.63	52.5	80.6	1.09	3.05	4.7
Cc1ccc(O)cc1Nc1ccnc2ccc(S(C)(=O)=O)cc12	-3.99	77.9	82.7	27.1	70.5	4.13	13.7	9.97	54.8	2.69
[O-][S+]1CCN(Cc2ccc(-c3ccc4ncnc(Nc5ccc(OCc6ccccc6)c(Cl)c5)c4c3)o2)CC1	0	-0.94	1.06	0.37	1.08	-0.33	9.61	0.09	-0.42	1.88
Nc1ccc(C#Cc2cncnc2Nc2ccc(OCc3cccc(F)c3)c(Cl)c2)cc1	-2.35	-0.48	3.77	1.84	3.47	-0.01	–	1.62	1.81	4.31
ON=C1CCc2cc(-c3nc(C4CCNCC4)[nH]c3-c3ccncc3)ccc21	0.36	1.46	2.88	1.37	1.77	-4.28	-5.17	-0.93	-2.5	-3.45
Cc1ccc(Nc2ccnc(Nc3cccc(C(N)=O)c3)n2)cc1O	14.2	18	57.1	4.56	39.7	8.82	52.1	3.73	28.8	4.38
NS(=O)(=O)c1cccc(Nc2cc(-c3ccc(F)cc3)n[nH]2)c1	-1	3.27	6.08	0.52	4.79	2.68	16.2	0.5	2.57	2.83
CS(=O)(=O)CCNCc1nc(-c2ccc3ncnc(Nc4ccc(OCc5cccc(C(F)(F)F)c5)cc4)c3c2)cs1	2.72	4.74	5.07	5.84	6.51	0.85	2.82	0.72	3.3	0.13
CN1CCN(C(=O)c2ccc(NC(=O)Nc3ccc(N(C)c4ccnc(Nc5ccc(CS(C)(=O)=O)cc5)n4)cc3)cc2)CC1	-2.49	10.1	37.1	33.2	67.1	46.2	–	8.52	61	7.78
Cc1cc(-c2ccccn2)cc(C)c1/C=C/c1cncc(-c2nn[nH]n2)c1	-0.42	4.67	12.4	2.01	8.32	9.02	50.8	0.32	2.33	2.23
COc1cc(Nc2nccc(-c3cnn4ncccc34)n2)cc(OC)c1	61.2	9.2	42.9	7.05	39.6	26.8	64.4	3.06	35.6	0.98
CCS(=O)(=O)c1ccc(OC)c(Nc2ncc(-c3cccc(OC)c3)o2)c1	-2.39	8.3	35.5	3.35	16.1	49	90.6	2.52	15.3	7.51
N#Cc1c(NC(=O)c2ccccc2F)sc2c1CCCC2	0.42	-1.7	0.35	-1.22	3.44	-2.62	-0.58	-0.05	3	-0.84
N#Cc1cccc(Nc2nccc(-c3cnn4ncccc34)n2)c1	53.2	8.87	39.3	3.66	18.6	11.9	52.3	2.35	11.7	15.4
NS(=O)(=O)c1ccc(N/N=C2\C(=O)Nc3ccc(Cl)cc32)cc1	-3.16	4.2	6.14	0.79	3.42	3.04	20.5	0.4	3.7	3.01
NS(=O)(=O)c1ccc(NC=C2C(=O)Nc3ccc4ncsc4c32)cc1	3.68	5.73	22.4	1.88	19.6	15.6	53.1	1.41	9.93	15.9

Structure (SMILES)	inhibition [1] [%]	inhibition [2] [%]	inhibition [3] [%]	inhibition [4] [%]	inhibition [5] [%]	inhibition [6] [%]	inhibition [7] [%]	inhibition [8] [%]	inhibition [9] [%]	inhibition [10] [%]
O=C(Nc1ccc(Oc2ccc3[nH]c(NC(=O)c4ccco4)nc3c2)cc1)Nc1cc(C(F)(F)F)ccc1F	-2.67	-1.71	0.35	49.4	82.4	9.16	58.6	0.17	0.5	30.2
COc1cc2ncnc(Nc3ccc(C)c(O)c3)c2cc1OC	0.27	11.1	36.6	3.58	17.7	5.34	23.8	1.4	5.7	1.85
Cc1ccc(NC(=O)CC2CC2)cc1-c1ccc(C(=O)NCC2CC2)cc1	0.5	5.07	8.67	2.75	6.74	2.27	10.1	0.82	3.94	3.3
COc1cc(/C=N/Nc2ncnc3c2cnn3C(C)C)ccc1O	35.4	3.27	13.6	0.88	12.2	1.37	7.79	0.51	5.5	1.66
CS(=O)(=O)Nc1cccc(-c2ccc3c(NC(=O)C4CC4)n[nH]c3c2)c1	0.89	2.55	3.97	1.52	7.04	2.45	-6.75	-0.85	-2.06	-1.92
COc1ccc(-c2nn3ncccc3c2-c2ccnc(Nc3cccc(C(F)(F)F)c3)n2)cc1	-2.11	1.14	4.73	2.11	9.2	7.47	9.47	0.73	0.85	1.79
CN(C)C(=O)O[C@H]1CN[C@H](C#Cc2cc3ncnc(Nc4ccc(OCc5cccc(F)c5)c(Cl)c4)c3s2)C1	-0.76	3.98	6.52	2.98	5.32	1.02	12	1.42	1.79	2.9
Cc1cc(O)cc(C)c1/C=C/c1cncc(C(=O)N(C)C)c1	2.96	3.84	5.03	5.65	10.7	–	1.79	1.45	2.24	2.88
NS(=O)(=O)c1ccc(Nc2cc(-c3cccc(O)c3)n[nH]2)cc1	-0.51	5.22	5.56	4.05	3.13	4.11	7.43	1.36	2.01	4.76
CN(c1ccc(NC(=O)Nc2ccc(OC(F)(F)F)cc2)cc1)c1ccnc(Nc2cccc(S(N)(=O)=O)c2)n1	–	0.44	7.04	36	79.2	21.4	82.2	0.67	4.69	30
CCCN1CCCC(c2ccc(Nc3nc(Nc4cc(F)ccc4C(N)=O)c4cc[nH]c4n3)c(OC)c2)C1 (stereo unspecified)	75.8	4.67	9.82	4	4.28	41.2	81	5.79	41.1	3.35
FC(F)(F)c1ccc(-c2nn3ncccc3c2-c2ccnc(Nc3ccc4c(c3)OCCO4)n2)cc1	0.25	3.97	5.21	9.11	33.8	6.18	22.2	6.74	8.14	-1.21
CN(C)c1cc2c(Nc3ccc4c(cnn4Cc4ccccc4)c3)ncnc2cn1	0.09	3.97	9.92	2.74	5.29	3.66	14.7	0.72	1.68	1.75
Nc1nccc(C#Cc2cncnc2Nc2ccc(OCc3cccc(F)c3)c(Cl)c2)n1	-0.63	5.34	13.6	4.38	3.5	5.1	8.89	1.73	3.21	4.45
COC(=O)c1cncc(/C=C/c2c(C)cc(O)cc2C)c1	-1.42	6.12	20.5	1	1.3	4.05	20	1.2	5.39	2.21
COc1cccc(-n2ncc3c(N/N=C/c4ccc(C)cc4)ncnc32)c1	0.76	6.46	5.78	4.38	5.1	4.86	9.73	0.47	5.39	9.62
COC(=O)c1ccc2c(c1)C(=Cc1cc(Br)c(O)c(Br)c1)C(=O)N2	-1.69	9.11	7.75	3.09	3.01	25.5	70.2	0.88	8.96	2.4
